# According to PubChem BioAssay (NCATS):
# Results filed as inconclusive are left out. Where a call stands in place of a potency, no number is given. Activity calls are given as the source filed them. Unless noted, the call rests on the fitted dose curve; in most records, active means well fitted inhibition curve with a large enough effect; inconclusive means small, poorly fitted or top-dose-only effect; inactive means flat fitted curve, though single readings scatter.
# Assays:
# [1] = qHTS to identify inhibitors of the type 1 interferon - major histocompatibility complex class I in skeletal muscle: primary screen against the NCATS Pharmaceutical Collection (AID 1347407); settings: human skeletal muscle cells, IFN-b-induced MHC-I HiBiT luminescence, 24 h; series mostly up to 45.9 µM;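 further: luminescence of HiBiT knocked into endogenous HLA-B as interferon-induced MHC class I level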
# How it was run: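 A qHTS format is used: 8-point, 1:5 compound series with 46 uM top final concentration, applied alongside 4 ng/ml IFN-beta to HLA-B*08:01-HiBiT knock-in myoblasts. Luminescence is measured after 24 h treatment.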
# [2] = qHTS to identify inhibitors of the type 1 interferon - major histocompatibility complex class I in skeletal muscle: primary screen against the NCATS LOPAC collection (AID 1347405); settings: iHSKM muscle cells, IFN-b-induced MHC-I HiBiT luminescence, 24 h; series mostly up to 45.9 µM;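 further: lytic HiBiT luminescence reporting HLA-B protein level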
# How it was run: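 CRISPR-engineered immortalized human myoblasts (C25cl48) with HiBiT fused to endogenous HLA-B*08:01, stimulated with 4 ng/ml IFN-beta. LOPAC compounds tested as a 7-point 1:4.3 titration (top 46 uM final), 24 h at 37 C; lytic HiBiT luminescence read.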
# [3] = qHTS for inhibitors of Rabies Virus screened against the NCATS CANVASS Library (AID 1347402; calls by dose curve); settings: Rabies virus infection cell assay; series mostly up to 45.9 µM
compound,measurement,setting,value
CN1C(=O)COc2c(C(=O)NC3CN4CCC3CC4)cc(Cl)cc21 (centres undefined),Potency,[1],inactive
CCCCCN(C)CCC(O)(P(=O)(O)O)P(=O)(O)O,outcome,[2],inactive
CN1CCC[C@@H]1c1cccnc1,outcome,[3],inactive
O=C(CCCN1CCC2(CC1)C(=O)NCN2c1ccccc1)c1ccc(F)cc1,outcome,[2],inactive
same,Potency,[1],inactive
CC(C)c1cccc(C(C)C)c1O,outcome,[2],inactive
same,Potency,[1],inactive
CCCCC/C=C\C/C=C\C/C=C\C/C=C\CCCC(=O)NCC(=O)O,Potency,[1],inactive
O=C1OC(c2ccc(O)c(S(=O)(=O)O)c2)(c2ccc(O)c(S(=O)(=O)O)c2)c2c(Br)c(Br)c(Br)c(Br)c21,Potency,[1],inactive
CC(C)(C)NCC(O)c1ccccc1Cl (centres undefined),outcome,[2],inactive
same,Potency,[1],inactive
CN1C(=O)CCS(=O)(=O)C1c1ccc(Cl)cc1 (centres undefined),outcome,[2],inactive
same,Potency,[1],inactive
C=C(C)[C@H]1CN[C@H](C(=O)O)[C@H]1CC(=O)O,outcome,[2],inactive
same,Potency,[1],inactive
O=C1CN=C(c2ccccc2)c2cc([N+](=O)[O-])ccc2N1,Potency,[1],inactive
COc1ccc2[nH]cc(CCNC(C)=O)c2c1,outcome,[3],inactive
CC(=O)NC1CCSC1=O (centres undefined),Potency,[1],inactive
COP(=S)(OC)Oc1ccc(SC)c(C)c1,Potency,[1],inactive
C[C@@H]1O[C@@H](OC[C@H]2O[C@@H](Oc3c(-c4ccc(O)c(O)c4)oc4cc(O)cc(O)c4c3=O)[C@H](O)[C@@H](O)[C@@H]2O)[C@H](O)[C@H](O)[C@H]1O,outcome,[3],inactive
Cc1ncsc1CCCl,outcome,[2],inactive
same,Potency,[1],inactive
C=CCC1(C(C)CC)C(=O)NC(=O)NC1=O (centres undefined),Potency,[1],inactive
C[C@]12CCC(=O)C=C1CC[C@@H]1[C@@H]2CC[C@]2(C)C(=O)CC[C@@H]12,Potency,[1],inactive
